The list is not random: actives were taken first. Their share in the collection is about 7.3%.
HEK293 viab = cell viability loss counter-screen. HEK-293-SNCA-luc viability, GF-AFC fluorescence, 24 h. Potency, µM (series often up to 57.1 µM), for inactives: at the highest dose activity change, negative = cytotoxicity, hits mostly cytotoxic. actives 0.12% (n = 150,000). AID 1671193;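 further: potency means the concentration at half of the fitted maximal effect; 0% = DMSO-treated cells and -100% = medium-only wells without cells; nearly all actives have a fitted effect of over 30% in size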
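HEK-293-SNCA-luc cells (1500/well) plated 24 h, then exposed 24 h to a dilution series; GF-AFC added 30 min at 37C, fluorescence 405/540 nm; normalised to medium-only and DMSO wells, Hill fit.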
HEK cytotox = HEK 293 cell cytotoxicity; HEK 293 viability, ATP luminescence (CellTiter-Glo), 48-72 h; Potency, µM (doses to about 115 µM), without a hit: at the highest dose activity change, negative = cytotoxicity, most hits filed as inhibitors; actives 6.6% (n = 94,000); AID 1345083; further: potency means the concentration at half of the fitted maximal effect; nearly all actives have a fitted effect of over 60% in size
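Read-out: CellTiter-Glo ATP luminescence. Cells: HEK 293, 250 cells/well. Exposure: 48 or 72 hr, 37 degree Celsius.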
3T3 cytotox = cytotoxic compounds in NIH 3T3 cells | NIH 3T3 viability, CellTiter-Glo ATP luminescence, 48-72 h | Potency, µM (doses to about 96.7 µM), for the others: top-dose activity change, negative = cytotoxicity, hits mostly inhibitors | actives 4.3% (n = 94,000); further: potency means the concentration at half of the fitted maximal effect; nearly all actives have a fitted effect of over 55% in size
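Viability of NIH 3T3 cells after 48 or 72 hr compound treatment at 37 °C was assessed by CellTiter-Glo, with luminescence imaged following a 10 min room-temperature step.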
SNCA expr inh = reduces expression of the alpha-synuclein gene; HEK-293 SNCA-luciferase knock-in, luminescence, 24 h; AID 1671194; Potency, µM (doses to about 57.2 µM), for inactives: at the top dose activity change, negative = inhibition, actives largely listed as inhibitors; actives 0.17% (n = 140,000);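 further: potency means the concentration at half of the fitted maximal effect; plate controls were DMSO cells for no effect and cell-free wells for full effect; nearly all actives have a fitted effect of over 45% in size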
FLuc inh = blocks purified firefly luciferase enzyme activity; P08659; purified P. pyralis luciferase, luminescence, biochemical; Potency, µM (titrated, usually from 115 µM), most hits filed as inhibitors; actives 2.5% (n = 76,000); AID 1347043; further: potency means the concentration at half of the fitted maximal effect; nearly all actives have a fitted effect of over 65% in size
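Inhibitors were tested against purified firefly luciferase in a biochemical, low-substrate format (both substrates at 10uM) and luminescence measured with a CCD imager.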
IP6K1 inh = IP6K1 kinase inhibition | activity change, % (series mostly up to about 58 µM) | Q92551 | IP6K1 kinase, ADP-Glo luminescence, 2 h; hits give low values | actives 0.81% (n = 140,000); in the data active means activity change below about -25%
Target sequence (Q92551 whole entry, looked up): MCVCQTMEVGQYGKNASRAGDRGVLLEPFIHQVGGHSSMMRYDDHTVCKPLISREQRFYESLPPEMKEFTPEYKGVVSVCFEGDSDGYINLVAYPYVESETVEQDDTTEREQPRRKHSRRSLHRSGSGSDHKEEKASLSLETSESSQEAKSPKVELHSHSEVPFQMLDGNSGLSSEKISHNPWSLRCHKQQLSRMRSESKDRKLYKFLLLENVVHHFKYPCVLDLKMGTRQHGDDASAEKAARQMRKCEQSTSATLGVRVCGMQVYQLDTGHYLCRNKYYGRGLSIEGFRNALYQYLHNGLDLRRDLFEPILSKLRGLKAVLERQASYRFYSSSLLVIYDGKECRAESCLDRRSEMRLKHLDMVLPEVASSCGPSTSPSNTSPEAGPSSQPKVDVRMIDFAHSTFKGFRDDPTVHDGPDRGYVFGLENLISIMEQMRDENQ
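ADP-Glo luminescence measures ADP made by human IP6K1 during a 2 h RT reaction with ATP/IP6 (mix at 1.3 mM/130 uM); top library doses 57.5 and 19.1 uM final.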
* hit, by the source's call; i = inactive; ? = inconclusive; nt = no result given; [ ] = remark or other dose. Unless noted, the call rests on the fitted dose curve; in most records, active means well fitted curve in the direction sought with a large enough effect; inconclusive means small, poorly fitted or top-dose-only effect, or another doubt; inactive means no such curve, though single readings can be large; an effect the other way counts as inactive or inconclusive. Unless noted, on the % scale 0 is the no-effect control and ±100 the full control effect.

SMILES | HEK293 viab | HEK cytotox | 3T3 cytotox | SNCA expr inh | FLuc inh | IP6K1 inh
O=C(CCC1CCCC1)NCCc1noc(C2CC2)n1 | 2% | -4% | 1% | 28% | i | 24
O=C(O)CCn1ncc2cc(OC3CCN(C(=O)COc4ccccc4)CC3)ccc21 | 5%[87.6 µM] | i | 50µM* | 15%[87.6 µM] | i | 2
C=CCNC(=O)[C@@H]1Cc2cn(Cc3cccnc3)c3cccc(c23)[C@H](CC(C)C)N1 | ? | 50µM* | ? | ? | i | -11
Cc1ccc(NC(=O)CN2C(=O)COc3ccc(S(=O)(=O)N4CCCCCC4)cc32)cc1C | ? | nt | nt | -8% | nt | 8
Cc1ccc(C(=O)N2CCC(CCC(=O)N3CCN(c4ccccn4)CC3)CC2)cc1 | -1% | ? | -28% | 77% | 20µM* | 22
CC(C)NC(=O)N1CNC(=O)C12CCN(C(=O)CN)CC2 | -12% | i | i | -24% | nt | 4
COc1cccc(-c2ccc(C(=O)N3CCC(NC(=O)c4ccc(C)cc4)CC3)cc2)c1 | 1%[12.5 µM] | ? | -32% | -20% | nt | -7
Cc1nn(-c2ccccc2)c2c1C(C1CC1)N(C1CN(C(=O)C3CCCC3)C1)C2=O (configuration not stated) | nt | 45µM* | 35µM* | nt | nt | 10
O=C(c1nc2cccnc2n(CCc2ccccc2)c1=O)N1CCC(c2ccccc2)CC1 | 2%[12.5 µM] | ? | ? | -13% | nt | -10
Fc1ccc(Cc2nc3nccc(-c4ccc5c(c4)OCCCO5)n3n2)cc1 | -1% | 45µM* | ? | ? | ? | -6
Cc1ccc(CNC(=O)N2CCC(OCc3noc(C4CCCO4)n3)CC2)cc1 (configuration not stated) | 3% | -6% | -25% | -4% | nt | 25
O=C(NC1CCC1)c1ccc2c(c1)C1(CCN(CC3CC3)C1)CN2Cc1ccccc1 (configuration not stated) | -22%[87.6 µM] | 56µM* | ? | -12%[87.6 µM] | i | -6
COc1ccc(C(=O)NC[C@H]2O[C@@H](CO)[C@@H](O)[C@H]2N2CCc3ccccc3C2)cc1 | -4% | -17% | -13% | -2% | i | -5
CCOC(=O)c1cnc2c(ccc3ccccc32)c1Nc1ccc(Cl)cc1 | 9% | nt | nt | 12% | nt | 25
COCCN1C(=O)CC[C@]2(C(=O)N3CCCCCC3)CCCC[C@@H]12 | -14% | i | i | ? | i | 2
Cc1ccc(-n2nc(C)c([C@H]3C=C[C@@H](OC(=O)Nc4cccc(F)c4)C3)c2C)cc1Cl | 0% | ? | ? | 122% | i | 1
O=C1Nc2ccc(-c3ccccc3)cc2C(=O)N2CC[C@H](NS(=O)(=O)c3cccs3)[C@@H]12 | 1% | ? | 20µM* | ? | i | -6
C#CCN[C@H]1C[C@@H]2c3[nH]c4ccccc4c3C[C@@H](C(=O)OC)N2[C@H](c2ccc(F)cc2)C1 | ? | 28µM* | ? | ? | i | -1
CNC(=O)CCn1ncc2cc(OCc3ccccc3-c3ccccc3C)ccc21 | -14%[87.6 µM] | ? | ? | -30%[87.6 µM] | i | -1
CN1CCC(NC[C@H]2O[C@H](Cc3cc(-c4ccc(F)cc4)on3)CC[C@@H]2O)CC1 | -7%[87.6 µM] | ? | 89µM* | 148%[87.6 µM] | i | 2
COc1cccc(-c2ccc(C(=O)NCCNC(=O)c3ccc(C(F)(F)F)cc3)cc2)c1 | nt | ? | 3% | nt | nt | -7
O=C(NCc1cccc(Cl)c1)C1CCN(C(=O)c2ncn3c2COC(c2ccc(F)cc2)C3)CC1 (configuration not stated) | -5% | 14% | 1% | 21% | 25µM* | 17
COc1cc(-c2onc(C)c2C(=O)NCCCCc2ccccc2)cc(OC)c1OC | -1% | 89µM* | ? | -1% | i | -4
CCOc1ccc(NC(=O)[C@@H]2C[C@@H](O)CN2C2CCN(C(=O)c3cccc(OC)c3)CC2)cc1 | 8% | -17% | -16% | 4% | i | 27
CNC(=O)CCn1ncc2cc(OCc3ccccc3-c3ccccc3OC)ccc21 | -28%[87.6 µM] | ? | 89µM* | ? | 40µM* | 0
SMILES | HEK293 viab | HEK cytotox | 3T3 cytotox | SNCA expr inh | FLuc inh | IP6K1 inh
COc1ccc(CC(=O)Nc2cc(-c3nc4cccnc4s3)ccc2C)cc1 | -22% | nt | nt | 92% | nt | -8
CCc1cnc(C)nc1N1CCOC(c2ccc(Cl)cc2)C1 (configuration not stated) | -6% | 11µM* | ? | -15% | i | 27
COCc1nc(C2CC(N)C2)cc(N2CCN(S(=O)(=O)N(C)C)CC2)n1 (configuration not stated) | 4% | -3% | 3% | ? | i | 0
CC1(C)[C@H]2CC[C@@H](CNC(=O)c3ccc(Cl)nc3)[C@@H]1C2 | 9%[87.6 µM] | ? | 79µM* | -4%[87.6 µM] | i | 9
CNC(=O)[C@@H]1C[C@H](Oc2ccccc2)CN1C1CCN(Cc2cccc(C#N)c2)CC1 | 6% | ? | -30% | -1% | nt | 9
CC(C)c1cccc(NC(=O)c2ccc(CN3C(=O)NC4(CCOCC4)C3=O)cc2)c1 | ? | ? | -15% | -31% | 40µM* | 1
Cc1nn(C)c2nc(-c3ccccn3)nc(NCc3ccc4c(c3)OCO4)c12 | -14% | 32µM* | 28µM* | 19% | ? | -11
OCC1(CN2CCCC2)CCN(Cc2ccc(Cl)cc2)CC1 | 2% | ? | ? | -7% | i | 17
COc1ccc2nc(C[C@@H]3C[C@@H](C(C)C)[C@H](CNC(=O)CCCC(=O)O)C=C3C)[nH]c2c1 | 4% | 0% | 3% | 19% | i | 1
Cc1ccc(CNC(=O)N2CCCC(Cn3cnc4cccnc43)C2)cc1 (configuration not stated) | 0% | ? | -11% | 3% | i | -5
COc1ccc(-c2cccc(C(=O)N3CCC(NC(=O)c4ccccc4OC)CC3)c2)nn1 | nt | 28µM* | -19% | nt | nt | -4
COc1ccc(Nc2ccnc(N3CCN(C(=O)N(C)C)CC3)n2)cc1 | 15% | ? | ? | 6% | nt | 8
O=C(C1CCN(S(=O)(=O)c2cccc(C(F)(F)F)c2)CC1)N1CCC(c2ccccc2)CC1 | -20% | 22µM* | ? | -24% | nt | 11
CNC(=O)c1cc[nH]c1C1CCCN(C(=O)Cn2c(=O)oc3ccccc32)C1 (configuration not stated) | -3%[12.5 µM] | -2% | 4% | 15% | i | 26
Cc1ccc(N2CCN(C(=O)C3CCCN(c4cnn(Cc5ccccc5)c(=O)c4)C3)CC2)cc1 (configuration not stated) | -20% | 25µM* | ? | ? | i | 15
CC1=C[C@@H](CC#N)[C@H](C(C)C)C[C@H]1CC(=O)NC1CCCCC1 | -21%[87.6 µM] | 89µM* | ? | -7%[87.6 µM] | i | -1
CCCN1CCc2[nH]cnc2C12CCN(Cc1ccc(C3CCCCO3)o1)CC2 (configuration not stated) | -10% | ? | -12% | 2% | i | 12
COc1ccc(C(=O)N2CCC(c3n[nH]c(=O)n3-c3ccc(C)cc3)CC2)cn1 | 3% | -4% | 28µM* | 2% | i | -2
O=C(NCc1cccnc1)c1ccc(N2CCC(NCCCn3ncc4ccccc43)CC2)cc1 | 1% | ? | 18µM* | -22% | i | 22
